# Experimental data taken from PubChem BioAssay (Tox21).
# Active and inactive are the calls of the source. Calls come from the whole dose curve; as a rule, active = well fitted curve in the direction sought with a large enough effect in the repeat runs; inconclusive = weak or mixed curves; inactive = flat fitted curve, though single readings scatter.
# Test: qHTS assay to test for compound auto fluorescence at 460 nm (blue) in HepG2 cells (AID 720687)
# Settings: autofluorescence 405/460 nm, 1 h; series mostly up to 91.3 µM
# Excerpt: U.S. Tox21 Program National Center for Advancing Translational Sciences [NCATS] NIH Chemical Genomics Center [NCGC] U.S. Environmental Protection Agency [EPA] National Institutes of Environmental Health Sciences [NIEHS] National Toxicology Program [NTP] U.S. Food and Drug Administration [FDA] Tox21 Assay Overview: Compound auto fluorescence often interferes with screening of the compound library against various biological targets and signaling pathways. Some of these compounds may have fluorophoric properties. Such properties may interfere with the assay outputs resulting in false positives and/or negatives. To decrease such complications and ensure the compound activities are relevant in terms of biological response, the Tox21 10K compound library was screened for auto fluorescence. From the fluorophores used as reporter signals in our screening assays, the auto fluorescence equivalencies of compounds against three fluorophores have been evaluated: Triamterene, Fluorescein and Rose Bengal sodium for blue, green and red fluorescence, respectively. The fluorescence intensities were measured using Excitation/Emission wavelengths at 405/460nm, 485/535nm and 540/590nm for blue, green and red labels, respectively. This assay includes the blue fluorescence data.
# Tox21 Assay Protocol Summary: 2,000 HepG2 cells in 5 uL of culture medium (MEM containing 10% FBS) per well were dispensed into black wall/clear bottom 1536-well plates using a Multidrop Combi Dispenser (ThermoFisher Scientific, Waltham, MA). The assay plates were incubated overnight at 37 C to allow cell attachment to the well bottom, followed by the transfer of 23 nL compound or DMSO vehicle by a pintool work station (Kalypsys , San Diego, CA). After the assay plates were incubated for 1 hr at 37 C and 5% CO2, fluorescence intensities in the assay plates were measured by an Envision (PerkinElmer, Shelton, CT) plate reader using three labels for measuring blue, green and red fluorescence at […] 460, 535 and 590 nm respectively.
row,Structure (SMILES),outcome
1,CCC(C)c1ccccc1O (stereo not given),inactive
2,CC(=O)O[C@]1(C(C)=O)CC[C@H]2[C@@H]3C=C(Cl)C4=CC(=O)[C@@H]5C[C@@H]5[C@]4(C)[C@H]3CC[C@@]21C,inactive
3,CCCCC(CC)COP(=O)(OCC(CC)CCCC)OCC(CC)CCCC (stereo not given),inactive
4,C#C[C@]1(O)CC[C@H]2[C@@H]3CCc4cc(OC)ccc4[C@H]3CC[C@@]21C,inactive
5,Cn1cnc([N+](=O)[O-])c1Sc1ncnc2nc[nH]c12,inactive
6,O=C=Nc1ccc(Cc2ccc(N=C=O)cc2)cc1,inactive
7,CC(C)CC(C)(O)C#CC(C)(O)CC(C)C (stereo not given),inactive
8,CC(C)=CCC/C(C)=C\CO,inactive
9,CC1=CC2C3CC(C=C3C)C2C1 (stereo not given),inactive
10,COc1c(Cl)c(Cl)c(Cl)c(Cl)c1Cl,inactive
11,CC(C(=O)O)c1cccc(C(=O)c2ccccc2)c1 (stereo not given),inactive
12,CC1=CCC(C(C)(C)O)CC1 (stereo not given),inactive
13,COc1ccc(OC)c(C(O)CNC(=O)CN)c1 (stereo not given),inactive
14,c1ccc(Nc2ccccc2)cc1,inactive
15,O=C(/C=C/C=C/c1ccc2c(c1)OCO2)N1CCCCC1,inactive
16,O=C(c1ccccc1)c1ccccc1O,inactive
17,CCOCCOCCO,inactive
18,Nc1ncnc2nc[nH]c12,inactive
19,Cc1cccc(C(=O)O)c1,inactive
20,CCC(C)(O)CCCC(C)C (stereo not given),inactive

row,Structure (SMILES),outcome
1,Cc1ccc2c(n1)Oc1ccc(C(C)C(=O)OCC(=O)N(C)C)cc1C2 (stereo not given),inactive
2,COC(=O)CCC(=O)OC,inactive
3,CCCCOCCOCCO,inactive
4,Cc1ccc(C)c(O)c1C,inactive
5,Nc1ccc(Nc2ccccc2)cc1,inactive
6,COc1ccc(C(=O)CC(=O)c2ccc(C(C)(C)C)cc2)cc1,inactive
7,COC(=O)c1ccccc1,inactive
8,Cc1c(C(N)=O)cc([N+](=O)[O-])cc1[N+](=O)[O-],inactive
9,Nc1ccccc1N,inactive
10,Cc1[nH]c(=O)c(C#N)cc1-c1ccncc1,inactive
11,Brc1cc(Oc2cc(Br)c(Br)c(Br)c2Br)c(Br)c(Br)c1Br,inactive
12,NNc1ccc(C(=O)O)cc1,inactive
13,NC=O,inactive
14,O=C(COc1ccc(Cl)cc1)N1CCN(Cc2ccc3c(c2)OCO3)CC1,inactive
15,CCCCc1oc2ccccc2c1C(=O)c1cc(I)c(OCCN(CC)CC)c(I)c1,inactive
16,CC(=O)c1ccccn1,inactive
17,CC(C)OB(OC(C)C)OC(C)C,inactive
18,C=CC(C)(CCC=C(C)C)OC(C)=O (stereo not given),inactive
19,CCC(C)CO (stereo not given),inactive
20,Clc1nc(Cl)c(Cl)c(Cl)c1Cl,inactive
